The record followed here is PubChem BioAssay (NCI).

The panel holds about 79,000 compounds, 15% with a hit somewhere; the sample as a whole holds those more often. A number with no mark means an inactive call. Activity calls are given as the source filed them. Cut-off read from the data, not from the text of the source: active = growth inhibition above about 70%; inactive = the rest.

The nature of this test: NCI Yeast Anticancer Drug Screen. Data for the mec2-1 strain (AID 157). The conditions noted are these: S. cerevisiae mec2-1 strain, at 50.0 µM (retest, dose inferred, filed as 5.0), hits give high values. The procedure, abridged: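 Using mec2-1 yeast: add compound, measure growth, express inhibition versus vehicle-treated cultures.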
With `N#C/C(=C\C(Cl)=C/c1ccccc1)C(N)=S`, the growth inhibition is 99% (active).
`CC[N+](C)(CC)CCC(=O)/C=C/c1ccccc1`: the growth inhibition was 69%.
In the case of `CC(=O)n1c(=S)n(C(C)=O)c2ccccc21` it was 89% (active); in that of `Nc1ccccc1/C=C1/Sc2cc[nH]c2C1=O`, -1%; in that of `C=C1CC2(CCCC3(CC(=C)C(=O)O3)C2(C)C)OC1=O` (stereo not given), 98% (active).
With `O=C1/C(=C\c2ccc(Cl)cc2Cl)Sc2scc(-c3ccc(O)c(O)c3)[n+]21`, the growth inhibition was 67%.
The same measure for `COc1cc(OC(C)C)cc2c1C(=O)C(C(O)(O)C(F)(F)F)=CC2=O`: 81% (active); for `Cc1c(N=Nc2ccc(Br)cc2)c(-c2ccccc2)nn1C(N)=S`: 97% (active).
In the case of `COc1ccc2nc3c([N+](=O)[O-])ccc(NCCCN(C)C)c3c(N)c2c1`, the growth inhibition is 70% (active).
Consider `CN(C)CCC[Si]1(C)c2ccccc2CCc2ccccc21`, for which the growth inhibition is 15%.
For the compound `CC(=O)N(C)c1cc(NCc2ccccc2)ccc1OCc1ccccc1`, the growth inhibition was 95% (active).
For the compound `ClCCOCCOc1c(Cl)cc(Cl)c(Cl)c1Cl`, the growth inhibition was 13%.
On to `Nc1ccc2nc(N)sc2c1`, for which the growth inhibition was 2%.
Take `CC(C)(C)c1cc(C2c3cc4c(cc3OC(O)(CO)C2C(=O)O)OCO4)cc(C(C)(C)C)c1O` (stereo not given) (tested in a mixture with another compound): the growth inhibition is 61%.
As for `COc1ccc(C2COc3c(ccc(O)c3O)C2)cc1OC` (stereo not given), the growth inhibition is 55%.
In the case of `Cc1ccc(OCC2CO2)c(Br)c1` (stereo not given), the growth inhibition was 19%.
In the case of `CCN(CC)CCNc1ccc(C)c2sc3c(OC)cccc3c(=O)c12`, the growth inhibition was 4%.
On to `CC(C)C(O)C(C)C`, for which the growth inhibition is -3%.
In the case of `O=C1CSC2(CCN(CCCN3c4ccccc4Sc4ccc(Cl)cc43)CC2)N1`, the growth inhibition was 45%.
The same measure for `C1=CN2C(c3ccccc3)=NN(c3ccccc3)[C@@H]2c2ccccc21`: 53%; for `CC(=O)Nc1ccc(-c2csc(Nc3ccnc4cc(Cl)ccc34)n2)cc1`: 46%; for `O=C(Nc1ccc(/C=C/c2ccc(NC(=O)c3cc(S(=O)(=O)O)c4cccnc4c3O)cc2S(=O)(=O)O)c(S(=O)(=O)O)c1)c1cc(S(=O)(=O)O)c2cccnc2c1O`: 97% (active).
For the compound `COc1ccccc1C1C2=C(COC2=O)OC(C)(C)Oc2cc3c(cc21)OCO3` (stereo not given), the growth inhibition is 96% (active).
Turning to `COC(=O)CSc1n[nH]c(-c2ccc(O)c([N+](=O)[O-])c2)n1`, the growth inhibition was 56%.
Consider `COc1ccc(CN2CCCN(Cc3ccc(OC)cc3OC)C2c2cccc([N+](=O)[O-])c2O)c(OC)c1`, for which the growth inhibition is 29%.
`Oc1c(Cl)cc(C(c2cc(Cl)c(O)c(Cl)c2)C(Cl)(Cl)Cl)cc1Cl`: the growth inhibition is 99% (active).
`Cc1cc(Cl)cc2c1NC(=O)C2(O)C/C(=N/NC(=O)CC#N)c1cccc([N+](=O)[O-])c1` (stereo not given): the growth inhibition is 35%.
Turning to `COc1ccc(C2Oc3ccc(Cl)cc3C=C2[N+](=O)[O-])cc1` (stereo not given), the growth inhibition was 95% (active).
The same measure for `CN(Cc1cc(Cl)cc(Cl)c1O)Cc1c(O)ccc2ccccc12`: 100% (active); for `Cc1c(NC(=O)/C(=N/NC(=S)N=N)C2C(=O)CC(C)(C)CC2=O)c(O)c2ccccc2c1O`: 99% (active); for `O=C1CCC(Cc2ccccc2Br)C(=O)N1` (stereo not given): 6%.
Consider `O=C1CSc2ccccc2-n2cccc21`, for which the growth inhibition was 8%.
The same measure for `CCCc1cc2c(cc1CS(=O)(=O)CC)OCO2`: -2%.
Take `CS(=O)(=O)C(c1nc2nnc(NC(=O)Nc3ccc(Cl)cc3)n2[nH]c1=O)c1nc2nnc(NC(=O)Nc3ccc(Cl)cc3)n2[nH]c1=O`: the growth inhibition was 23%.
For `COc1cc(C2c3cc4c(cc3OC3(O)C=C(C)OC(=O)C23)OCO4)cc(OC)c1OC` (stereo not given), the growth inhibition was -4%.
Consider `CC(C)OCc1cccc2ccnc(COC(C)C)c12`, for which the growth inhibition was 14%.
On to `COc1cc2c(cc1OC)-c1nc(Nc3ccccc3)sc1CC2`, for which the growth inhibition was 94% (active).
In the case of `NC(=O)CCSC(=S)N1CCOCC1` it was -2%.
As for `CC1=C(c2ccccc2)C(=O)OC1=O`, the growth inhibition was 0%.
As to `CC1=C(C)CC2C(=O)C(C(O)CC(C)C)=CC(=O)C2C1` (stereo not given), the growth inhibition is 91% (active).
